Test systems include NCI-H23 lung; NCI-H226 lung; NCI-H322M lung; HOP-62 NSCLC; NCI-H460 lung; HOP-92 NSCLC; NCI-H522 lung; A549/ATCC NSCLC; 786-0 renal; COLO 205 colon.
Assay in all cases: NCI-60 one-dose screen, 48 h (100 = growth as untreated, 0 = no growth, -100 = all killed)
Common to all, as to conditions: 10 µM unless noted

This is part of a sample that, as a whole, favours compounds with a hit. Of some 83,000 tested, about 20% had one in any assay.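 Values shown are percent growth following 48 h exposure of cells in 96-well plates to a single concentration of compound; below 10 was considered active.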 Values without a mark were called inactive. Calls of active or inactive are those of the source.

In the case of `CC1(C)C2CCC(O)(C(=O)O)C1C2` (stereo not given), the growth in the assay on NCI-H23 lung is 113%; in the assay on NCI-H226 lung, 113%; in the assay with NCI-H322M lung, 95.9%; with HOP-62 NSCLC, 113%; with NCI-H460 lung, 116%; in the assay on HOP-92 NSCLC, 117%. For the same compound, the growth is 117% with NCI-H522 lung, 111% in the assay on A549/ATCC NSCLC, 107% with 786-0 renal and 127% with COLO 205 colon.

As for `O=C(/C=C/c1cn(-c2ccccc2)nc1-c1cccc(Nc2ccnc3cc(Cl)ccc23)c1)c1ccc2c(c1)OCO2`, the growth with NCI-H23 lung was 101%; with NCI-H226 lung, 99.1%; with NCI-H322M lung, 86.2%; in the assay on HOP-62 NSCLC it was 107%; with NCI-H460 lung, 102%; in the assay on HOP-92 NSCLC, 88.1%. For the same compound, the growth with NCI-H522 lung was 127%; in the assay with A549/ATCC NSCLC, 93.4%; in the assay on 786-0 renal, 99.8%; in the assay on COLO 205 colon, 102%.

Consider `COc1cccc(OCC(O)CN2CCN(c3ccccc3)CC2)c1` (stereo not given), for which the growth with NCI-H23 lung was 106%; with NCI-H226 lung, 106%; with NCI-H322M lung, 129%; in the assay with HOP-62 NSCLC, 103%; in the assay with NCI-H460 lung it was 114%; with HOP-92 NSCLC it was 129%. In addition, the growth in the assay with NCI-H522 lung is 80.3%; in the assay on A549/ATCC NSCLC, 114%; with 786-0 renal it was 104%; with COLO 205 colon, 138%.

As for `Cc1ccc(NC(=O)c2[nH]c(SCCN(C)C)nc2-c2ccc(F)cc2)cc1Nc1ccc2ncn(C)c(=O)c2c1`, the growth was 42.1% in the assay on NCI-H23 lung; 63.9% in the assay on NCI-H226 lung; 67% in the assay with NCI-H322M lung; 58.5% in the assay with HOP-62 NSCLC; 56.3% in the assay with NCI-H460 lung; 38.7% in the assay with HOP-92 NSCLC. For the same compound, the growth in the assay on NCI-H522 lung was 69.5%; in the assay on A549/ATCC NSCLC, 40.3%; in the assay on 786-0 renal, 72.8%; in the assay with COLO 205 colon, 14.5%.

On to `N#Cc1ccc(NC(=O)Nc2nc3ccc(OC(F)(F)F)cc3s2)cc1`, for which the growth in the assay with NCI-H23 lung was -22.1% (active); in the assay on NCI-H226 lung, 12.7%; in the assay on NCI-H322M lung it was 4% (active); with HOP-62 NSCLC, 3.68% (active); in the assay with NCI-H460 lung it was -3.29% (active); in the assay with HOP-92 NSCLC, -13.1% (active). Also, the growth in the assay with NCI-H522 lung is -33.5% (active); in the assay with A549/ATCC NSCLC, 3.01% (active); in the assay on 786-0 renal, -12.6% (active); with COLO 205 colon, -90.1% (active).

Regarding `COc1ccc(Nc2ncnc3c2sc2nc(C)cc(C)c23)cc1`, the growth with NCI-H23 lung was 111%; in the assay on NCI-H226 lung, 103%; in the assay with NCI-H322M lung, 102%; in the assay on HOP-62 NSCLC, 107%; in the assay on NCI-H460 lung it was 97.9%; in the assay with HOP-92 NSCLC, 130%. The growth with NCI-H522 lung was 99.9%; in the assay with A549/ATCC NSCLC, 96%; in the assay with 786-0 renal, 93.9%; with COLO 205 colon it was 111%.

For `C/C(CC(=O)NNc1ccc([N+](=O)[O-])cc1)=N\Nc1ccc([N+](=O)[O-])cc1`, the growth in the assay with NCI-H23 lung is 87.5%; with NCI-H226 lung, 96.2%; in the assay with NCI-H322M lung, 71.7%; in the assay with HOP-62 NSCLC, 83%; with NCI-H460 lung, 27.9%; in the assay on HOP-92 NSCLC it was 90.5%. For the same compound, the growth in the assay with NCI-H522 lung is 60.8%; in the assay with A549/ATCC NSCLC it was 56.1%; in the assay with 786-0 renal it was 55.3%; in the assay on COLO 205 colon it was 48.8%.

`O=C(Nc1ccc2ncnc(Nc3ccc(F)c(Cl)c3)c2c1)c1cccs1`: the growth in the assay on NCI-H23 lung is 81.6%; in the assay on NCI-H226 lung, 58.1%; in the assay on NCI-H322M lung, 19.3%; in the assay on HOP-62 NSCLC it was 72.7%; in the assay on NCI-H460 lung it was 39.6%; in the assay on HOP-92 NSCLC it was 38%. The growth is 31.4% with NCI-H522 lung, 43.3% in the assay with A549/ATCC NSCLC, 14.8% with 786-0 renal and 106% in the assay with COLO 205 colon.

On to `COc1ccc(NC(=O)/C=C/c2ccc(NC(=O)N3CCCC3)cc2)cn1`, for which the growth in the assay on NCI-H23 lung is 105%; in the assay on NCI-H226 lung, 96.6%; in the assay on NCI-H322M lung, 106%; in the assay on HOP-62 NSCLC, 104%; in the assay on NCI-H460 lung, 105%; with HOP-92 NSCLC, 103%. Also, the growth in the assay on NCI-H522 lung was 95.9%; in the assay on A549/ATCC NSCLC, 100%; with 786-0 renal, 109%; with COLO 205 colon it was 112%.

Turning to `COc1ccc(/C=c2\c(=O)n(-c3ccccc3)c3nn4c(=O)c(=O)[nH]nc4n23)cc1`, the growth is 99.9% with NCI-H23 lung; 92.8% with NCI-H226 lung; 113% in the assay on NCI-H322M lung; 102% in the assay with HOP-62 NSCLC; 106% in the assay with NCI-H460 lung; 100% with HOP-92 NSCLC. In addition, the growth was 100% with NCI-H522 lung, 110% in the assay with A549/ATCC NSCLC, 108% in the assay on 786-0 renal and 119% with COLO 205 colon.

With `CC(C)(C)NC(=O)C(OC(=O)C1CCc2cc(F)ccc2O1)c1ccccc1Cl` (stereo not given), the growth in the assay on NCI-H23 lung is 93.5%; in the assay on NCI-H226 lung it was 95.6%; with NCI-H322M lung, 95.6%; in the assay on HOP-62 NSCLC, 94.4%; with NCI-H460 lung it was 104%; with HOP-92 NSCLC, 89%. In addition, the growth with NCI-H522 lung was 82.4%; in the assay on A549/ATCC NSCLC, 98.6%; with 786-0 renal it was 100%; in the assay with COLO 205 colon, 130%.

As to `O=C1Nc2ccccc2/C1=C/c1c[nH]c2ccccc12`, the growth with NCI-H23 lung is 78.9%; in the assay with NCI-H226 lung, 83.4%; in the assay with NCI-H322M lung, 70.1%; in the assay with HOP-62 NSCLC, 66%; in the assay on NCI-H460 lung, 88.7%; in the assay on HOP-92 NSCLC, 65.2%. The growth in the assay on NCI-H522 lung was 88.7%; in the assay on A549/ATCC NSCLC, 77.3%; with 786-0 renal it was 105%; in the assay on COLO 205 colon, 115%.

On to `Cc1ccc(CSCc2ccc(C(=O)NC3CC3)o2)cc1`, for which the growth in the assay on NCI-H23 lung is 82%; in the assay with NCI-H226 lung, 105%; with NCI-H322M lung, 80.8%; with HOP-62 NSCLC it was 109%; with NCI-H460 lung it was 52.2%; with HOP-92 NSCLC it was 75.2%. Besides, the growth in the assay on NCI-H522 lung was 43.5%; in the assay on A549/ATCC NSCLC, 45.3%; in the assay with 786-0 renal, 91.6%; in the assay with COLO 205 colon, 63.7%.

For `CCOC(=O)c1sc2nc(-c3cc4ccccc4o3)cc(-c3ccc(Cl)cc3)c2c1N`, the growth is 98.9% with NCI-H23 lung; 89.2% with NCI-H226 lung; 112% in the assay with NCI-H322M lung; 107% in the assay on HOP-62 NSCLC; 110% in the assay with NCI-H460 lung; 71.1% in the assay on HOP-92 NSCLC. For the same compound, the growth in the assay with NCI-H522 lung was 88.6%; with A549/ATCC NSCLC, 123%; in the assay with 786-0 renal, 118%; in the assay on COLO 205 colon, 115%.

Values taken from PubChem BioAssay (NCI).
